Sampled rows, rich in hits. Any-hit rate of the full collection: about 2.1%.
Abeta yeast res: restores growth of yeast expressing A-beta42 peptide. yeast expressing A-beta42, growth rescue, OD600, 48 h; response scale: 0% DMSO, 100% iron-clioquinol control. Potency, µM (series often up to 46.1 µM), usual class: activators. 0.063% of 410,000 active. AID 1347071; note: nearly all actives have a fitted effect of over 55% in size
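Growth rescue measured by 600 nm absorbance after 48 h yeast culture at 30 C with compound. Values normalized between DMSO and an equimolar ferric chloride plus clioquinol control.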
TDP43 rescue: inhibitors of TDP-43 toxicity in yeast; Potency, µM (top dose mostly 46.1 µM), actives largely listed as activators; AID 652104; TDP-43 expressing yeast growth rescue, BacTiter-Glo, 24 h; 1.8% of 410,000 active; note: nearly all actives have a fitted effect of over 50% in size
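Yeast expressing TDP-43 (pregrown in raffinose, seeded at OD600=0.02 in galactose medium) exposed to compounds 24 hr at 30 deg C. Growth read by BacTiter-Glo luminescence; rescue of toxicity appears as increased signal.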
FUS yeast rescue: rescues growth of FUS-expressing yeast; S. cerevisiae FUS-expressing, growth rescue, OD600, 24 h; Potency, µM (series often up to 76.6 µM), usual class: activators; 0.24% of 390,000 active; note: nearly all actives have a fitted effect of over 55% in size
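Steps: raffinose overnight preculture; dilution to OD 0.005 in 2% galactose minimal medium; compound addition (concentration series); 24hr at 30C, 99% humidity; absorbance read at 600 nm.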
aSyn yeast inh: inhibitors of alpha-synuclein toxicity in yeast; Potency, µM (highest dose often 46.1 µM), actives largely listed as activators; 0.14% of 370,000 active; Yeast expressing alpha-synuclein, growth rescue, BacTiter-Glo, 24 h; note: nearly all actives have a fitted effect of over 65% in size
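Galactose-induced alpha-syn yeast (OD600=0.02, raffinose-pregrown) + pinned cpd, 24 hr, 30 deg C; growth by BacTiter-Glo luminescence. Growth restoration scores as activation.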
Each line names hits and unclear results; the compound was inactive in the other large screens. Calls come from the whole dose curve; as a rule, active = well fitted curve in the direction sought with a large enough effect; inconclusive = small, poorly fitted or top-dose-only effect, or another doubt; inactive = no such curve, though single readings can be large; an effect the other way counts as inactive or inconclusive.

CC1CCN(C(=O)C(C)OC(=O)CSc2ccc([N+](=O)[O-])cc2)CC1 (stereo not drawn)	TDP43 rescue 35.5µM
CCc1nc2c(OCCC3CCCCC3)cccn2c1N(C)C(=O)c1ccc(C)cc1	none
COc1ccc(NC(=O)CCc2nc3cccnc3n2Cc2cccs2)c(OC)c1	none (no result: aSyn yeast inh)
O=C(CSc1ccc2c(c1)OCCO2)N1CCN(c2ccccc2)CC1	none
COc1cccc(CNC(=O)CCC2CCCN(C(=O)c3ccc(OC)o3)C2)c1 (stereo not drawn)	none
CCOc1ccccc1CN1C(=O)c2ccccc2C1C(=O)NC1CCCCCC1 (stereo not drawn)	none (no result: aSyn yeast inh)
COc1ccc(C2CC(=O)N(C)c3ccccc3S2)cc1 (stereo not drawn)	TDP43 rescue 13µM
CCc1cc(-c2nc(N)ncc2-c2csc(C)n2)c(O)cc1OC	none
COCc1cc(OC)nc(-c2csc(C)n2)n1	Abeta yeast res 16µM
CC(=O)c1cccc(-c2ccnc3c2CC(C(=O)Nc2ccc(Cl)cc2)O3)c1 (stereo not drawn)	FUS yeast rescue inconclusive
Cc1ccc(-c2nc(CS(=O)CC(=O)N3CCN(c4ccc(F)cc4)CC3)c(C)o2)cc1 (stereo not drawn)	TDP43 rescue inconclusive
COc1ccc(C2=CC(=O)C[C@H](c3ccc(Cl)cc3)C2)cn1	TDP43 rescue 18µM
COc1cc(O)c([C@@H](CC(=O)N2CC(C)CC(C)C2)c2ccc3c(c2)OCO3)c(OC)c1 (stereo partly drawn)	FUS yeast rescue 25µM (no result: Abeta yeast res, TDP43 rescue, aSyn yeast inh)
Cc1cc(Cl)ccc1C1=CC(=O)C[C@H](c2ccc(F)cc2)C1	TDP43 rescue 14.1µM
COc1ccc(-n2c(=O)c(CCC(=O)N(C)Cc3ccccc3C)nc3ccccc32)cc1	none
CCCc1cnc(N2CCN(C(=O)c3ccc(OC)cc3)CC2)nc1	TDP43 rescue inconclusive
CCc1ccc(S(=O)(=O)NCCc2csc(-c3ccccc3)n2)s1	TDP43 rescue 14µM, aSyn yeast inh inconclusive
O=S1(=O)CC(N2CCN(Cc3ccccc3F)CC2)CN1Cc1cn(Cc2cccc(Cl)c2)nn1 (stereo not drawn)	none
Cc1cc(C)c(/C=C(\C#N)C(N)=S)c(C)c1	TDP43 rescue 11µM
COc1ccc(CN2C(=O)c3cccc4cccc(c34)C2c2nc3ccccc3[nH]2)cc1 (stereo not drawn)	FUS yeast rescue inconclusive
O=C(Nc1cc(Cl)ccc1-n1cncn1)c1ccc([N+](=O)[O-])o1	TDP43 rescue 14.1µM
COc1ccccc1NC1=C(Cl)C(=O)N(c2ccccc2)C1=O	TDP43 rescue 6.3µM (no result: FUS yeast rescue)
COc1ccc2[nH]c(-c3ccccc3)cc2c1	TDP43 rescue 13µM
Nc1cc(=O)nc(SCC(=O)N(C2CCCCC2)C2CCCCC2)n1-c1ccccc1	FUS yeast rescue 28.2µM
CC(=O)CSc1nc2ccc(Nc3nc(N4CCOCC4)nc(N4CCOCC4)n3)cc2s1	FUS yeast rescue inconclusive
O=C(O)c1ccc(OS(=O)(=O)c2ccc(Cl)s2)cc1	TDP43 rescue 14µM
CCc1nnc(SC(CC)C(=O)Nc2cc(C)ccc2C)c2cc3occc3n12 (stereo not drawn)	none (no result: aSyn yeast inh)
CC(O)(c1cccc(F)c1)c1nc(-c2cccc(C(=O)O)c2)cs1 (stereo not drawn)	TDP43 rescue 35µM
COc1cccc(Oc2nnnn2-c2ccccc2)c1	TDP43 rescue 13µM (no result: aSyn yeast inh)
CC1CCN(S(=O)(=O)c2ccc3c(c2)N(CC(=O)O)C(=O)CO3)CC1	none (no result: aSyn yeast inh)
CCCCNc1sc(S(=O)(=O)CC)nc1S(=O)(=O)c1ccc(C)cc1	none (no result: aSyn yeast inh)
O=C(NCc1ccccc1)C(c1c(F)cccc1Cl)N(C(=O)c1csnn1)C1CC1 (stereo not drawn)	none
Cc1cccc(-c2nnc3n2N=C(c2ccccc2Br)CS3)c1	TDP43 rescue 20µM
COc1ccc(C(=S)N2CCCC2)cc1Br	TDP43 rescue 11µM
CC(C)CCOc1ccc(C(=O)NNC(=O)CNC(=O)c2ccccc2F)cc1	none (no result: FUS yeast rescue)
CCOC(=O)C1=CCN(S(=O)(=O)c2ccc(C)cc2)C1c1ccc(CC)cc1 (stereo not drawn)	none
O=C(Nc1ccc(OC(=O)c2ccco2)cc1)c1ccco1	none
CCOC(=O)c1[nH]c2c(c1Cc1ccccc1)C(=O)CC(c1ccc(Cl)cc1)C2 (stereo not drawn)	none (no result: aSyn yeast inh)

Assay outcomes: PubChem BioAssay, National Center for Advancing Translational Sciences (NCATS)
